Active and inactive are the calls of the source.

Experiment [1] concerns Plasmodium falciparum Sir2 (PF13_0152, Sir2A). Description: Plasmodium falciparum Sir2A binding compounds – biochemical, small-molecule microarray, 635 nm fluorescence, primary screen (AID 1098).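 Note: score merges spot fluorescence intensity with its signal-to-noise ratio.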 As to conditions: fluorescence 635 nm, higher = more signal.
Experiment [2] is described as follows: probe aDKK1 binding to arrayed compounds – biochemical, biotinylated probe, 635/667 nm fluorescence, primary screen (AID 1099).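 Note: score merges 667nm spot fluorescence with signal to noise across triplicate slides.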 As to conditions: small-molecule microarray, higher = more signal.
Experiment [3] in a line: probe aCHRDL2 binding to arrayed compounds – biochemical, biotinylated probe, 635/667 nm fluorescence, primary screen (AID 1100). As to conditions: small-molecule microarray, higher = more signal.
A short description of experiment [4]: change in splice reporter luminescence, either direction, cell-based, HEK293, spliceosome inhibition project, primary screen (AID 1101).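 Note: HEK293 cells carrying a splicing-competent luciferase reporter gene; test concentration not given here.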 To be noted: HEK293 splicing luciferase reporter, 24 h, higher = more signal, called active from +8 up or from −8 down. (In general: A reporter such as luciferase makes a cellular process visible.)
Experiment [5] addresses Fibroblast growth factor 10 (Homo sapiens) (UniProt O15520). Description: compounds binding fibroblast growth factor 10 – biochemical, small-molecule microarray, 635 nm fluorescence, primary screen (AID 1102). As to conditions: FGF10 binding, fluorescence 635 nm, higher = more signal.
The subject of experiment [6] is glycogen synthase kinase-3 (GSK3A per assay name; protocol says GSK3B). Description: compounds binding glycogen synthase kinase-3 – biochemical, small-molecule microarray, 635 nm fluorescence, GSK3A, primary screen (AID 1103). Note: the record names both GSK3A and GSK3B. To be noted: fluorescence 635 nm, higher = more signal.
For experiment [7], the target named is Epidermal growth factor receptor (Homo sapiens) (UniProt P00533). Description: compounds binding epidermal growth factor receptor – biochemical, small-molecule microarray, 635 nm fluorescence, primary screen (AID 1104).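 Note: score merges 667 nm emission intensity with spot signal to noise over triplicate slides.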 As to conditions: EGFR binding, higher = more signal.
In experiment [8] the target is Follistatin-related protein 3 (Homo sapiens) (UniProt O95633). The experiment is described as follows: compounds binding follistatin-related protein 3 – biochemical, small-molecule microarray, 635 nm fluorescence, primary screen (AID 1105).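 Note: score merges emission near 667 nm and signal to noise per printed spot across three slides.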 As to conditions: FSTL3 binding, higher = more signal.
The target in experiment [9] is Dickkopf-related protein 1 (Homo sapiens) (UniProt O94907). The experiment is described as follows: small molecules binding DKK1 protein – biochemical, small-molecule microarray, 635 nm fluorescence scan, primary screen (AID 1106).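 Note: score merges emission near 667 nm with signal to noise over three replicate slides.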 To be noted: higher = more signal.
For experiment [10], the system named is Inhibin beta A chain (activin A). Description: small molecules binding activin A – biochemical, small-molecule microarray, 635 nm fluorescence scan, primary screen (AID 1107).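 Note: mouse activin A protein probed at 4.33 µg/mL on printed slides; score merges bound-protein fluorescence near 667 nm with spot signal-to-noise.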 To be noted: INHBA, higher = more signal.
Experiment [11] has as its system Human papillomavirus type 1a protein E7 (residues 44-93). Description: small molecules binding HPV E7 44-93 – biochemical, small-molecule microarray, residues 44-93, 635 nm fluorescence, primary screen (AID 1108).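 Note: E7 fragment applied at 1 µg/mL in TBST for 1 h at 4 C; score combines spot fluorescence with its signal to noise ratio.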 As to conditions: fluorescence 635 nm, higher = more signal.
A short description of experiment [12]: hepatitis C replication reporter changes, two-sided – Huh7 cells, luciferase reporter, HCV replication inhibitor project, primary screen (AID 1109).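 Note: huh7 hepatoma cells harbouring a luciferase neomycin HCV replicon reporter; luciferase luminescence as measure of HCV replicon replication; test concentration not given here.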 As to conditions: Huh7 HCV replicon luciferase reporter, 48 h; higher = more signal.
For experiment [13], the target named is Left-right determination factor 2 (Homo sapiens) (UniProt O00292). Description: small molecules binding LEFTY2 protein – biochemical, small-molecule microarray, 635 nm fluorescence scan, primary screen (AID 1110). To be noted: higher = more signal.
The target of experiment [14] is Calmodulin-1 (Homo sapiens) (UniProt P0DP23). Description: small molecules binding calmodulin-1 with EGTA – biochemical, small-molecule microarray, Cy5-labelled CALM1, profiling panel (AID 1111).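 Note: labelled calmodulin applied in Tris saline Tween buffer holding calcium plus EGTA and DTT.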 To be noted: Cy5-CALM1 binding fluorescence, higher = more signal.
The target is the same in experiment [15]. The experiment is described as follows: small molecules binding Ca-loaded calmodulin-1 – biochemical, small-molecule microarray, Cy5-labelled CALM1, plus calcium, artefact control for SMM control-protein annotation, profiling panel (AID 1112).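 Note: score merges spot fluorescence with signal to noise from triplicate slides.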 To be noted: Cy5-CALM1 binding fluorescence, higher = more signal.
Experiment [16] is described as follows: probe aWnt5a binding to arrayed compounds – biochemical, biotinylated probe, 635/667 nm fluorescence, primary screen (AID 1113).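 Note: score merges 667 nm fluorescence intensity with signal-to-noise per printed feature.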 To be noted: small-molecule microarray, higher = more signal.
The nature of experiment [17]: probe aShh binding to arrayed compounds – biochemical, biotinylated probe, 635/667 nm fluorescence, primary screen (AID 1114).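 Note: probe is biotin-labelled aShh protein from a stem cell growth factor screen; measures binding of labelled protein to compounds printed on the slide; score merges feature fluorescence at 667 nm with signal-to-noise.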 To be noted: small-molecule microarray, higher = more signal.
Experiment [18] is described as follows: probe aNog binding to arrayed compounds – biochemical, biotinylated probe, 635/667 nm fluorescence, primary screen (AID 1115).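 Note: probe is biotinylated aNog protein used at 0.15 µg/mL for 1 h at 4 C; z-score combines 667 nm fluorescence of each spot with its signal to noise.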 As to conditions: small-molecule microarray, higher = more signal.
Experiment [19] has as its target Torsin-1A-interacting protein 1 (Homo sapiens) (UniProt Q5JTV8). Description: compound microarray binding of lysate hLAP1 – cell lysate, small-molecule microarray, COS7 lysate, 635/667 nm fluorescence, primary screen (AID 1116). To be noted: 635 nm fluorescence, higher = more signal.
The target of experiment [20] is Alpha-bungarotoxin (Bungarus multicinctus) (UniProt P60615). The experiment is described as follows: compounds binding labelled alpha-BTX control protein – biochemical, small-molecule microarray, Alexa647 label, 635/667 nm fluorescence, artefact control for SMM control protein annotation, profiling panel (AID 1117). To be noted: alpha-BTX-A647 binding fluorescence, higher = more signal.
Chain of Alpha-bungarotoxin (Bungarus multicinctus) (P60615 whole entry, looked up): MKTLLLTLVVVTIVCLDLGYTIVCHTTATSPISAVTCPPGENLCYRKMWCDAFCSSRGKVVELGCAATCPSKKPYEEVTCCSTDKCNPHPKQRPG

Chain of Epidermal growth factor receptor (Homo sapiens) (P00533 whole entry, looked up): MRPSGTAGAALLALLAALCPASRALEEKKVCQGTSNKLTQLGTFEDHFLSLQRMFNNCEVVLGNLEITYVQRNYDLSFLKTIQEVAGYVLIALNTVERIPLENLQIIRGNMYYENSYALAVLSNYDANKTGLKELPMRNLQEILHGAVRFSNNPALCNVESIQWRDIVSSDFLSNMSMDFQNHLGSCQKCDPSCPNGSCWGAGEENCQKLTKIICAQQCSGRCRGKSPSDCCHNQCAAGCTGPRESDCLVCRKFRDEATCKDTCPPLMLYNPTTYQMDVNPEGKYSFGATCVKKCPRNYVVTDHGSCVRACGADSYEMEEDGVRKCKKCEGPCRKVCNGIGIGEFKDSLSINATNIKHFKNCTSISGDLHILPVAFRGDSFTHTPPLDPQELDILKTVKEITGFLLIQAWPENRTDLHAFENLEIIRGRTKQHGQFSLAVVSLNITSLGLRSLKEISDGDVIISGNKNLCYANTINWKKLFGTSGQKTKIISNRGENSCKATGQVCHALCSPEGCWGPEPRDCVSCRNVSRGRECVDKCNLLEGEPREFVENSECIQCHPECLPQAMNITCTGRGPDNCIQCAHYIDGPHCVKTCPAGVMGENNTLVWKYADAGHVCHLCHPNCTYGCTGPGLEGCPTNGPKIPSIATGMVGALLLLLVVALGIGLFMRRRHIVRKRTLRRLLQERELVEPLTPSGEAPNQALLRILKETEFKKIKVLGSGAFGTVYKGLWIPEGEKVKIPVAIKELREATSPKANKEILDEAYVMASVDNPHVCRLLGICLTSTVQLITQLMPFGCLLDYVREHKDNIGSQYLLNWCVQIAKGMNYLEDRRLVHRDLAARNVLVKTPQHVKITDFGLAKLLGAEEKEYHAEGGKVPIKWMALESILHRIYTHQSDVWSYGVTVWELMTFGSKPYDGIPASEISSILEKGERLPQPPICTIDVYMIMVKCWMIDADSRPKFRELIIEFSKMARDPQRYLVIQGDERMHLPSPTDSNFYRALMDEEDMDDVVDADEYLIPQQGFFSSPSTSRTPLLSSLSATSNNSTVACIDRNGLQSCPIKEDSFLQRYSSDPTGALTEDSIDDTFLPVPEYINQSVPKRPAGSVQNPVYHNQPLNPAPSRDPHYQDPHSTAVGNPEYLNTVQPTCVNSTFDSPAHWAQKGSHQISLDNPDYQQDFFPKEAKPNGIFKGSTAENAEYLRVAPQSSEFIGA
Chain of Follistatin-related protein 3 (Homo sapiens) (O95633 whole entry, looked up): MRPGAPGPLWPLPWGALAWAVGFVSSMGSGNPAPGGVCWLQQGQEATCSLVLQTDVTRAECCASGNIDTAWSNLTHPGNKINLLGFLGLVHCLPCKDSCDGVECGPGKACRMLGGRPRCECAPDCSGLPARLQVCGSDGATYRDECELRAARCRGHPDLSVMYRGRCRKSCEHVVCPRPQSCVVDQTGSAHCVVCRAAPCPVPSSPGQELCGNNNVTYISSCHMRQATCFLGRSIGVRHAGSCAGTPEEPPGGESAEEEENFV
Chain of Dickkopf-related protein 1 (Homo sapiens) (O94907 whole entry, looked up): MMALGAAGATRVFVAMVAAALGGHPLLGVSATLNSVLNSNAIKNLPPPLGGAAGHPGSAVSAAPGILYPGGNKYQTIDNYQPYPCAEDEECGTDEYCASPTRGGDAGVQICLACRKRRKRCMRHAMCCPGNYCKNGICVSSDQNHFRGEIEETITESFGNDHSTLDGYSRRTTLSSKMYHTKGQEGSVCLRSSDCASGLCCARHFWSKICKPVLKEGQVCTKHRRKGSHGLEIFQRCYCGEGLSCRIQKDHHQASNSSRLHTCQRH
Chain of Torsin-1A-interacting protein 1 (Homo sapiens) (Q5JTV8 whole entry, looked up): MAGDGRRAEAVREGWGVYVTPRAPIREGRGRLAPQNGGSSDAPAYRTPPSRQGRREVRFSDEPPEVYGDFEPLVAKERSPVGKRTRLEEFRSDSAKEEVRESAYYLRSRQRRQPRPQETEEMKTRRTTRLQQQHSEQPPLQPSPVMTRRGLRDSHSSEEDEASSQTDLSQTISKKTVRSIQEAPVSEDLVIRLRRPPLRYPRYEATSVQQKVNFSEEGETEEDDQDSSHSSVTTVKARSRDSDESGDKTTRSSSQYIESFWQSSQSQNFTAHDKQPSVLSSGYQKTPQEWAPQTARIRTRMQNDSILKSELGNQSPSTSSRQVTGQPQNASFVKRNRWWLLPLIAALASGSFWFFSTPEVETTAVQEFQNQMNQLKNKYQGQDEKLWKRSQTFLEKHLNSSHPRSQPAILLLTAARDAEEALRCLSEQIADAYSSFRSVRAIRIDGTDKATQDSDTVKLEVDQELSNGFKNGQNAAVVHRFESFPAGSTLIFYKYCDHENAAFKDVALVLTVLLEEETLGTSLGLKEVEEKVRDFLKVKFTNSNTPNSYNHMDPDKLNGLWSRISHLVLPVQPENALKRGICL
Chain of Left-right determination factor 2 (Homo sapiens) (O00292 whole entry, looked up): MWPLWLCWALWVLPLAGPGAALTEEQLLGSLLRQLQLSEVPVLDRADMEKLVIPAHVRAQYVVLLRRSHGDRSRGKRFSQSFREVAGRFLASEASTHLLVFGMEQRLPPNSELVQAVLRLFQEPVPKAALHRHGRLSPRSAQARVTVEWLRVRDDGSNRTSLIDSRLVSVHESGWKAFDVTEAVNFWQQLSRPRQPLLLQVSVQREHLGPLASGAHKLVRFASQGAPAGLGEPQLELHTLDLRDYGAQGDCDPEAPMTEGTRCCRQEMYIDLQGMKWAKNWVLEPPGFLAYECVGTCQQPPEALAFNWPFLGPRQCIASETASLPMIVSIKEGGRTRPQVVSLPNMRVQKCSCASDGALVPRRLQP
Chain of Fibroblast growth factor 10 (Homo sapiens) (O15520 whole entry, looked up): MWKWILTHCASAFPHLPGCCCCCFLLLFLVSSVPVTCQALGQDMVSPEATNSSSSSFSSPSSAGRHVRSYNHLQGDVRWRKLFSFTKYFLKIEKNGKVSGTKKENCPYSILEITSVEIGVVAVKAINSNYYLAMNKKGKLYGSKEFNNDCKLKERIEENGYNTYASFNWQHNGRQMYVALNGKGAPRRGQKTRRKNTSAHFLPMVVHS

For the compound `CC#CC(=O)Oc1ccccc1C=CC(=O)OCC`, the composite z-score in experiment [1] is 0.743; in experiment [2], -0.223; in experiment [3] it was -0.226; in [5] it was -0.176; in experiment [6] it was 0.0939; in [7], 0.27. In addition, the composite z-score in experiment [8] was 0.104; in experiment [9] it was -0.0092; in experiment [10], 0.321; in [11], 0.793; in experiment [13], 0.136; in experiment [14], 0.0515. Further, the composite z-score in experiment [15] is -0.27; in experiment [16], -0.096; in experiment [17], -0.0709; in experiment [18], -0.256; in experiment [19], 0.045; in experiment [20], 0.115. The z-score in [4] is -0.634 (inactive); in experiment [12], -2.16.

In the case of `COC(=O)[C@@]1(Cc2ccc(F)cc2)[C@H]2c3cc(C(=O)N4CCCC4)n(Cc4ccc(S(C)(=O)=O)cc4)c3C[C@H]2CN1C(=O)c1ccccc1`, the composite z-score in [1] was 1.2; in [2] it was 1.14; in experiment [3], 0.949; in [5] it was 0.598; in experiment [6] it was 0.108; in [7], 0.771. In addition, the composite z-score in experiment [8] stood at 0.473; in experiment [9], 0.328; in experiment [10] it was 1.38; in experiment [11], 1.38; in experiment [13], 0.533; in experiment [14], 1.36. In addition, the composite z-score in experiment [15] is 1.05; in [16] it was 0.25; in experiment [17], 0.232; in experiment [18], 1.89; in experiment [19], 0.186; in experiment [20], 0.453. Moreover, the z-score in experiment [4] is -0.501 (inactive); in [12], -1.88.

Turning to `COCCOC(=O)N1C(=O)[C@@]2(c3cc(C#CCC(C(=O)OC)C(=O)OC)ccc31)[C@H](C(=O)Nc1nc3ccccc3s1)[C@H]1C(=O)O[C@H](c3ccccc3)[C@H](c3ccccc3)N1[C@@H]2c1ccccc1OCCO`, the composite z-score in [1] is 1.52; in [2], 0.467; in experiment [3] it was 0.76; in experiment [5], 0.634; in experiment [6], 1.04; in experiment [7], 0.231. The composite z-score in experiment [8] was 1.29; in experiment [9] it was -0.154; in experiment [10] it was 0.046; in experiment [11], 0.142; in [13], 0.6; in experiment [14] it was 1.69. Further, the composite z-score in experiment [15] is 0.72; in experiment [16], -0.0445; in experiment [17] it was 0.151; in experiment [18], 0.106; in experiment [19], 0.886; in experiment [20], 2.2. Besides, the values for the z-score in [4] and in experiment [12] were 0.952 (inactive) and -1.52, respectively.

Turning to `CN1C(=O)C2C=CC(C(O)C#Cc3ccccc3)N(N3CCCCC3)C2C1=O` (stereo not given), the composite z-score amounted to 1.68 in [1]; 1.01 in [2]; 1.09 in experiment [3]; 0.945 in experiment [5]; 0.216 in experiment [6]; 0.568 in [7]. The composite z-score in experiment [8] was 0.731; in experiment [9], 0.0369; in experiment [10], 1.18; in experiment [11], -1.16; in [13], 0.414; in experiment [14], 1.19. Moreover, the composite z-score in experiment [15] was determined as 0.657; in experiment [16], 0.234; in experiment [17] it was 0.668; in experiment [18], 0.564; in [19], 0.494; in experiment [20] it was 1.04. Further, the z-score in [4] is 0.762 (inactive); in [12] it was -0.451.

Consider `COC(=O)[C@@]1(Cc2ccc(OC)cc2)[C@H]2c3cc(C(=O)N4CCCC4)n(Cc4ccc(O)c(OC)c4)c3C[C@H]2CN1C(=O)c1ccccc1`, for which the composite z-score in experiment [1] came to 1.18; in [2], 1.92; in experiment [3], 1.39; in experiment [5] it was 0.511; in [6], 0.164; in experiment [7], 0.207. In addition, the composite z-score in [8] is 0.282; in experiment [9], 0.0115; in [10], -0.0478; in experiment [11] it was 0.425; in [13], -0.114; in [14] it was 2.7. Also, the composite z-score in [15] turned out to be 0.957; in [16], 0.755; in experiment [17], 1.04; in experiment [18], 2.35; in experiment [19] it was 3.25; in experiment [20], 1.25. For the same compound, the results for the z-score in experiment [4] and in [12] were -1.15 (inactive) and -1.78, respectively.

In the case of `C=C(CCCC)/C(=C/C[C@@H](OC(C)=O)c1ccc(OCCO)cc1)c1cnc2ccccc2c1`, the composite z-score in experiment [1] is 0.619; in [2] it was -0.12; in experiment [3], 0.149; in experiment [5] it was 0.628; in experiment [6], -0.174; in [7] it was 0.401. Also, the composite z-score was 1.12 in experiment [8]; 0.698 in [9]; 1.53 in experiment [10]; 1.13 in experiment [11]; 0.285 in experiment [13]; -0.276 in experiment [14]. The composite z-score in experiment [15] is -0.642; in experiment [16], -0.0735; in experiment [17], -0.214; in [18] it was -0.158; in experiment [19], 0.887; in experiment [20] it was 1.29. The z-score in experiment [4] was -0.27 (inactive); in experiment [12], -1.44.

Regarding `O=C1N[C@@H](Cc2ccccc2)C(=O)N2[C@@H]1C[C@@H](C(=O)O)[C@H]2c1cccc(OCCO)c1`, the composite z-score is 1.56 in experiment [1]; 0.0092 in experiment [2]; 0.18 in experiment [3]; 1.45 in [5]; 1.29 in experiment [6]; 0.334 in experiment [7]. Besides, the composite z-score in [8] is 0.798; in experiment [9] it was 1.18; in experiment [10] it was 0.806; in experiment [11] it was 1.3; in [13], 0.941; in experiment [14], -0.657. Also, the composite z-score in experiment [15] was 0.465; in experiment [16] it was -0.176; in experiment [17], -0.243; in [18], -0.199; in experiment [19] it was 0.49; in experiment [20], 1.14. For the same compound, the z-score is 0.152 (inactive) in experiment [4] and 2.89 in experiment [12].

The values are drawn from PubChem BioAssay.
